{"source": "PubChem BioAssay (Tox21)", "note": "Results filed as inconclusive are left out. A number with no mark means an inactive call. Calls of active or inactive are those of the source. Calls come from the whole dose curve; as a rule, active = well fitted cell-killing curve with a large enough effect in the repeat runs; inconclusive = weak or mixed curves; inactive = no such curve, though single readings can be large or run the other way. % is set by controls: 0 for no effect and ±100 for the full control effect; potency is the fitted concentration of half-maximal effect.", "data": [{"test": "qHTS assay for identifying genotoxic compounds that show differential cytotoxicity against isogenic chicken DT40 cell lines with known DNA damage response pathways - Rad54/Ku70 mutant cell line (AID 743015); note: nearly all actives have a fitted effect of over 60% in size", "conditions": "DT40 Rad54/Ku70 mutant viability, CellTiter-Glo, 40 h; series mostly up to 66.8 µM; activity change, negative = cytotoxicity: at the top concentration", "excerpt": "National Center for Advancing Translational Sciences [NCATS]\nNIH Chemical Genomics Center [NCGC]\nU.S. Environmental Protection Agency [EPA]\nNational Institutes of Environmental Health Sciences [NIEHS]\nNational Toxicology Program [NTP]\nU.S. Food and Drug Administration [FDA]\nDNA repair pathways play a critical role in cellular homeostasis by repairing DNA damage induced by endogenous processes and xenobiotics. Isogenic chicken DT40 cell lines deficient in different DNA repair pathways can be used to identify genotoxic compounds and aid in characterizing the nature of the DNA damage induced. Two DNA repair-deficient cell lines with disrupted genes, Rad54/Ku70 or Rev3, were used to screen the Tox21 10K compound library. Possible genotoxicity was based on the presence of a significant increase in cytotoxicity in one or more of the DNA repair-deficient cell lines compared to that observed in the parental DNA repair-proficient cell line. CellTiter Glo viability assay (Promega, Madison, WI) was used to measure cell viability in these cells after compound treatment. This assay includes the data from the Rad54/Ku70 mutant cell line.\nTox21 Assay Protocol Summary:\n300 DT40 mutant cells in 5 uL/well were dispensed into white, solid-bottom 1536-well plates using a Multidrop Combi (ThermoFisher Scientific, Waltham, MA) dispenser. After the assay plates were incubated at 37 C/5% CO2 for approximately 0.5 hour, 23 nL of compounds dissolved in DMSO, positive controls or DMSO only was transferred into the assay plate by a pintool work station (Kalypsys, San Diego, CA). The assay plates were incubated at 37 C/5% CO2 for 40 hours. After 5 uL per well of CellTiter-Glo reagent was added into each well of the assay plates, the plates were incubated for 30 min at room temperature and the luminescence intensity of the plates was measured using a ViewLux (PerkinElmer, Shelton, CT) plate reader.", "values": [{"smiles": "CCCCOCCOC(=O)COc1ccc(Cl)cc1Cl", "activity change, negative = cytotoxicity": "-1.42%"}, {"smiles": "CCOc1cccc(N)c1", "activity change, negative = cytotoxicity": "6.72%"}, {"smiles": "CCCCC1CCC(O)CC1", "note": "(stereo not given)", "activity change, negative = cytotoxicity": "12%"}, {"smiles": "CC(S)C(C)S", "note": "(stereo not given)", "activity change, negative = cytotoxicity": "0.474% [at 95.1 µM]"}, {"smiles": "CCCCSCCCC", "activity change, negative = cytotoxicity": "-0.149%"}, {"smiles": "CC1(C)[C@H]2CC[C@](C)(C2)[C@H]1O", "activity change, negative = cytotoxicity": "7.11% [at 95.1 µM]"}, {"smiles": "Cc1c(NC(=O)c2cccnc2)c(=O)n(-c2ccccc2)n1C", "activity change, negative = cytotoxicity": "5.49% [at 30.7 µM]"}, {"smiles": "CC(=O)O[C@@H]1CC2CCC1(C)C2(C)C", "note": "(stereo not given in full)", "Potency": "inactive"}, {"smiles": "COc1c2occc2c(OC)c2c(=O)cc(C)oc12", "activity change, negative = cytotoxicity": "-15.5% [at 30.7 µM]"}, {"smiles": "COP(=O)(O)OP(=O)(O)OC", "activity change, negative = cytotoxicity": "0.232%"}, {"smiles": "CC(=O)OC1CCCCC1C(C)(C)C", "note": "(stereo not given)", "activity change, negative = cytotoxicity": "24.3%"}, {"smiles": "CC(=O)C(C)O", "note": "(stereo not given)", "activity change, negative = cytotoxicity": "-5.56%"}, {"smiles": "C=CCCCC", "activity change, negative = cytotoxicity": "4.46% [at 95.1 µM]"}, {"smiles": "O=NN(CCCl)C(=O)NC1CCCCC1", "activity change, negative = cytotoxicity": "7.79%"}, {"smiles": "C=Cc1ccc(C(C)(C)C)cc1", "activity change, negative = cytotoxicity": "-0.0458%"}, {"smiles": "O=C(O)CONC(=O)c1ccccc1", "activity change, negative = cytotoxicity": "13.3%"}, {"smiles": "CCCC(=O)Nc1ccc(OCC(O)CNC(C)C)c(C(C)=O)c1", "note": "(stereo not given)", "activity change, negative = cytotoxicity": "3.05% [at 30.7 µM]"}, {"smiles": "COC(=O)/C=C\\C(=O)O", "activity change, negative = cytotoxicity": "-0.525%"}, {"smiles": "OCC1(CO)COCOC1", "activity change, negative = cytotoxicity": "23.5%"}, {"smiles": "COS(=O)(=O)O", "activity change, negative = cytotoxicity": "0.853%"}, {"smiles": "CC(=O)CC(=O)OC(C)(C)C", "activity change, negative = cytotoxicity": "-21.4%"}, {"smiles": "CCCCCCCCCCCCCBr", "activity change, negative = cytotoxicity": "-10%"}, {"smiles": "C[C@H]1[C@@H](c2ccccc2)NC(=O)N1C", "activity change, negative = cytotoxicity": "-5.04% [at 95.1 µM]"}, {"smiles": "CC1(C)O[C@H]2CC(=O)OC[C@]23[C@H]2CC[C@@]4(C)[C@H](c5ccoc5)OC(=O)[C@H]5O[C@]54[C@]2(C)C(=O)C[C@@H]13", "activity change, negative = cytotoxicity": "0.803%"}, {"smiles": "CNCCS(=O)(=O)O", "activity change, negative = cytotoxicity": "5.45% [at 95.1 µM]"}, {"smiles": "O=S(=O)(O)c1ccc2c(N=Nc3ccc(S(=O)(=O)O)c4ccccc34)c(O)c(S(=O)(=O)O)cc2c1", "activity change, negative = cytotoxicity": "0.0993% [at 8.55 µM]"}, {"smiles": "O=C(Cl)c1ccccc1[N+](=O)[O-]", "activity change, negative = cytotoxicity": "-2.93% [at 95.1 µM]"}, {"smiles": "CCOC(CN1CCN(CC(C)C(=O)c2ccccc2)CC1)c1ccccc1", "note": "(stereo not given)", "Potency": "18.8 µM (active)"}, {"smiles": "Cn1c(=O)c2[nH]c(Br)nc2n(C)c1=O", "activity change, negative = cytotoxicity": "-0.633%"}, {"smiles": "CC(O)CC(C)O", "note": "(stereo not given)", "activity change, negative = cytotoxicity": "7.63%"}, {"smiles": "CC(C)Cn1cnc2c1c(=O)n(C)c(=O)n2C", "activity change, negative = cytotoxicity": "10.8%"}, {"smiles": "Cc1c(N)cccc1Cl", "activity change, negative = cytotoxicity": "2.16%"}, {"smiles": "CO[C@@]1(NC(=O)Cc2cccs2)C(=O)N2C(C(=O)O)=C(COC(N)=O)CS[C@@H]21", "Potency": "inactive"}, {"smiles": "CCC(=O)CC", "activity change, negative = cytotoxicity": "4.66%"}, {"smiles": "CCc1occc(=O)c1O", "activity change, negative = cytotoxicity": "-0.493%"}, {"smiles": "N#CCC(=O)NN", "activity change, negative = cytotoxicity": "7.4%"}, {"smiles": "Nc1nc(-c2ccccc2)c(Br)c(=O)[nH]1", "activity change, negative = cytotoxicity": "16.4%"}, {"smiles": "CC(C)(CO)C(O)C(=O)NCCCO", "note": "(stereo not given)", "activity change, negative = cytotoxicity": "7.06%"}, {"smiles": "CCCCCCC1(C)CCC(=O)O1", "note": "(stereo not given)", "activity change, negative = cytotoxicity": "-3.9%"}, {"smiles": "CCO[Si](CC)(OCC)OCC", "activity change, negative = cytotoxicity": "-7.96%"}]}]}
